Most compounds without a hit are left out; they make up all but 0.93% or so of the library.
CDC25B-CDK2 inh – human CDC25B-CDK2/CyclinA binding inhibition; z-score (no concentration beside the values); HTRF CDC25B-CDK2/CyclinA binding, anti-His/anti-Flag; active compounds read high; 94,000 compounds, 0.72% hits; in the data active = z-score above about 3.2
TAR Tat displ – HIV-1 TAR-Tat binding disruption | AID 1259389 | HIV-1 TAR RNA, Tat peptide displacement FRET; active compounds read high | 100,000 compounds, 0.6% hits | z-score (concentration not given with the values); active = z-score of 3 or more in at least 2 runs
* = called active by the depositor; / = not tested or not shown.

SMILES	CDC25B-CDK2 inh	TAR Tat displ
COc1ccc(CC(=O)NN)cc1OC	-1.6	/
COc1cccc(C(=O)OCc2cc(=O)n3c4c(sc3n2)CCCC4)c1	/	0.87
COc1ccc(-c2cc(N)n(-c3nc(-c4ccc(F)cc4)cs3)n2)cc1	/	-0.45
Cc1ccc(S(=O)(=O)n2nc(C)c(S(=O)(=O)N3CCC(C)CC3)c2C)cc1C	/	0.3
CCn1nc(-c2ccccn2)nc2c(=O)n(C)c(=O)nc1-2	-2.3	-2
O=C1c2cccc(O)c2C(=O)c2c(O)cccc21	/	3.1
CC1(C)OC(=O)C(=CNc2ccc(F)c(Cl)c2)C(=O)O1	-1.6	/
CCCCN1CCS(=O)(=O)c2c(Cl)c(N3CCOCC3)nc(Oc3ccc(F)cc3)c21	7.8	0.06
CC(Cc1ccco1)NC(=O)CCC(=O)N1CCCn2nc(-c3cccn3C)cc21 (stereo not drawn)	/	1.5
Cc1cc2n(n1)CCCN2CC(=O)N1CCOCC1	/	0.92
CCOC(=O)c1nc(N2CCCCC2)c2ccccc2n1	/	1.5
COc1cc(C2Nc3cccc4cccc(c34)N2)ccc1OCc1ccccc1	-3.1	0.66
c1ccc(C2Nc3cccc4cccc(c34)N2)cc1	0.48	10*
O=c1[nH]c2ccc(NCc3ccc(-c4ccc(Cl)cc4)o3)cc2[nH]1	10*	-3.1
CCSc1ncc2c(=O)n(CC(=O)N3CCc4ccccc43)cnc2n1	/	9.7*
CCCNCc1c(C(=O)O)c(C)n(-c2ccc(Cl)cc2)c1C	/	1.5
N#CC1=C2SCN(c3ccc(Br)cc3)CN2C(=O)CC1c1ccccc1 (stereo not drawn)	6*	-5
CCc1ccc(C2CC(=O)Nc3cc4c(cc32)OCCO4)cc1 (stereo not drawn)	4.4*	0.55
COc1cccc(NC(=O)Nc2sc3nc4n(c(=O)c3c2C)CCC(C)CC4)c1 (stereo not drawn)	-3	0.79
Cn1c(=O)c2sccc2n2c(CCCC(=O)N3CCC(N4CCCCC4)CC3)nnc12	/	-1.1
COC(=O)C1=C(C)NC2=C(C(=O)CCC2)C1c1ccccc1C(F)(F)F (stereo not drawn)	-1.8	/
O=C(CCC1=NS(=O)(=O)c2ccccc2N1)NCCc1c[nH]c2ccccc12	/	-0.19
O=C1CCC(=O)N1CCCn1c2ccccc2c2nc3ccccc3nc21	14*	1
COc1cccc(C(=O)NC(NC(=S)Nc2ccc(Cl)cc2Cl)C(Cl)(Cl)Cl)c1 (stereo not drawn)	2	/
CCCc1cc(=O)n2[nH]c(-c3ccc(Cl)cc3)nc2n1	-0.59	0.42
SMILES	CDC25B-CDK2 inh	TAR Tat displ
CC1(C)CC(=O)c2cn(-c3ccc(Cl)cc3)c(=O)c(C(=O)O)c2C1	-0.9	-0.44
Cc1ccc(CSc2nc3c(c(=O)[nH]2)C(c2ccc(O)c(O)c2)CC(=O)N3)cc1 (stereo not drawn)	0.11	12*
COCCNC(=O)Nc1ccc2sc(NS(=O)(=O)c3ccccc3)nc2c1	/	2.6
Cc1[nH]n2c(=O)cc(CSc3nnnn3-c3ccccc3)nc2c1-c1ccc(Cl)cc1	-2.2	24*
CN1C(=O)CSc2ccc(NC(=O)Nc3ccc(Br)cn3)cc21	4.9	-1.9
c1ccc(-c2csc(-c3nc(-c4ccc5c(c4)OCO5)cs3)n2)cc1	/	1.4
Cc1cccc(Nc2nc(-c3ccncc3)cs2)n1	-0.7	2.5
Cc1nn(C)c(C)c1CNC(=O)NC1CCCCC1	/	0.61
COC(=O)c1ccc2[nH]c3c(c2c1)CCCC3	-3	/
CSc1nnc(S/C(C(C)=O)=C(/C)O)s1	16*	/
Cn1c(=O)n(Cc2ccccc2Cl)c(=O)c2c1nc1n2CCN1Cc1ccco1	-1.8	/
CN1C(=O)CSc2ccc(NC(=O)NCc3cccnc3)cc21	4.8*	0.5
O=C(CCCN1C(=O)c2cccnc2Oc2ccc(Cl)cc21)NC1CCCC1	/	-0.42
CCc1ccc2c(c1)NC(c1ccncc1)=NC(c1ccc(F)cc1)=N2	0.5	0.98
O=C(Nc1ccc2oc(-c3ccccc3)nc2c1)c1nc(-n2cnnc2)ccc1Br	/	2.5
COC(=O)c1cscc1OC(=O)c1ccc(C(F)(F)F)cc1	17*	/
COc1ccc(C2C(C#N)=C(N)Oc3n[nH]c(-c4ccc5c(c4)OCO5)c32)c(OC)c1OC (stereo not drawn)	0.12	/
O=C1c2ccccc2-c2onc3c(N4CCN(c5ccccc5F)CC4)cc(NCCO)c1c23	0.96	2.3
CCOc1cc(/C=C2\SC(=Nc3cccc(Cl)c3C)NC2=O)ccc1O	0.82	/
COc1ccc(-c2nc3c(c(=O)[nH]2)Cc2cc(Br)cc(OC)c2O3)cc1OC	-0.88	13*
Cc1c(C(=O)O)sc2ncnc(Nc3ccc(F)cc3)c12	/	25*
O=C(Nc1nn2c(-c3ccco3)nnc2s1)c1ccco1	-1.1	22*
CC(C)OC(=O)C(C(=O)C(F)(F)F)c1cc(NS(=O)(=O)c2ccccc2)c2ccccc2c1O (stereo not drawn)	-0.59	/
CNC(=O)c1c(NC(=O)c2sc3ccccc3c2Cl)sc2c1CCC2	/	-3.3
Cc1oc2c(cc(O)c3ccccc32)c1C(=O)O	8.6*	-5.5
SMILES	CDC25B-CDK2 inh	TAR Tat displ
CC1CCN(C(=O)c2ccc3c(c2)nc2n3CCOC2)CC1	/	1.1
Cc1ccc(CNC(=O)Cn2nc(C)n3c(cc4occc43)c2=O)cc1	0.57	2.1
O=c1[nH]c2ccc(S(=O)(=O)N3CCN(c4ccccc4)CC3)cc2[nH]c1=O	-0.51	/
Nc1ccccc1SC/C=C/CSc1ccccc1N	15*	/
COc1ccc(-c2nnc3c4cc5c(cc4n(Cc4ccccc4)cc2-3)OCCO5)cc1OC	2	0.88
CC1CCC(NC(=O)C2CCN(S(=O)(=O)c3ccc4[nH]c(=O)ccc4c3)CC2)CC1 (stereo not drawn)	/	2.8
O=C(NNc1cc(C(F)(F)F)nc2ccccc12)Nc1ccccc1	0.86	/
FC(F)(F)C(=C(NC(=S)N1CCCCCC1)C(F)(F)C(F)(F)F)C(F)(F)F	5.7*	/
Nc1cc(S(=O)(=O)O)c(N)c2c1C(=O)c1ccccc1C2=O	-2.4	/
COc1ccc(C2CC(=O)N3CN(C4CCCC4)CSC3=C2C#N)cc1OC (stereo not drawn)	5.9*	-2.1
N#CC1=C2SCN(C3CCCCC3)CN2C(=O)CC1c1ccc(F)cc1 (stereo not drawn)	0.26	1.4
O=C1Nc2ccc(S(=O)(=O)Nc3ccc4oc5c(c4c3)CCCC5)c3cccc1c23	-1.9	6.3*
COC(=O)c1cccc2c1NC(c1ccc(Br)cc1)C1CC=CC21 (stereo not drawn)	-0.12	-6
Cc1cc(=O)nc2c3ccccc3n(CC(=O)NC3CCCc4ccccc43)n12 (stereo not drawn)	-1.1	-3.1
Cc1ccccc1-c1nc(Cn2c(=O)cc(-c3ccccc3)c3c(C)nn(C)c32)c(C)o1	/	0.18
C=CCn1c(C(C)Oc2cccc(C)c2)nc2ccccc21 (stereo not drawn)	2.5	0.63
COc1ccc(OC)c(CNS(=O)(=O)c2cc(-c3cnc(C)o3)ccc2C)c1	/	1.3
COC(=O)c1cc2sccc2n1CC(=O)c1ccccc1	9.2*	0.2
CC1CCC(NC(=O)C2(C)Cn3c(cc4occc43)C(=O)N2C2CCCCC2)CC1 (stereo not drawn)	/	5.4*
O=c1c(O)c(-c2ccc(O)c(O)c2)oc2cc(O)ccc12	/	3.6
Cc1ccc(-c2cc3c4c(C)n(C5CCCCC5)c(C)c4c(C)nn3c2)o1	-0.58	17*
Cc1nc(N)sc1-c1csc(Nc2cccc(Cl)c2C)n1	9.4*	-3.7
Cc1nc2c(c(C)nn2C)c(C)c1CCC(=O)NC(C)CCc1ccco1 (stereo not drawn)	0.15	-0.06

Assay outcomes as filed in PubChem BioAssay.
